Where a name gives a salt, the structure may show the parent alone. ± gives the standard deviation of the averaged measurements.

The test system of this assay is Toxoplasma gondii RH (in HFF). Description: parasite growth relative to the screen mean (all compounds = 100%); higher = less inhibition of parasite growth. As to conditions: 5 µM; 72 h; oxygen 21 %. In outline:
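Growth values are relative to the mean of the whole screen and averaged over duplicate screens, with all compounds together set to 100%. Parasites (RH β-Gal–GFP Toxoplasma, MOI 1:5) were added within 2 h of pinning compounds at 5 µM final onto confluent human foreskin fibroblasts and grown 72 h at 21% O2. Parasite number came from CPRG β-Gal readings against in-plate standard curves.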
Consider `Oc1c2ccccc2c2c3c(cccc13)N=N2`, for which the parasite growth turned out to be 7.23 ± 4.4%.
As for `Cn1cc(C2=C(c3ccc(Cl)cc3Cl)C(=O)NC2=O)c2ccccc21`, the figure is 136 ± 4.2%.
The compound `CC(C)NCC(O)COc1ccccc1-n1cccc1` (stereo not given) [Isamoltane hemifumarate] gave a parasite growth of 97 ± 39%.
As for `CC1(C)Oc2ccc(C#N)cc2[C@@H](N2CCCC2=O)[C@@H]1O` [Levcromakalim], the figure is 158 ± 31%.
The compound `COc1ccc(NS(=O)(=O)c2ccc(I)cc2)cc1N1CCN(C)CC1` registered a parasite growth of 122 ± 17%.
Compound `Cc1c(C(=O)NN2CCCCC2)nn(-c2ccc(Cl)cc2Cl)c1-c1ccc(I)cc1` showed a parasite growth of 45.2 ± 3%.
In turn, `O=c1[nH]ccc2c(S(=O)(=O)N3CCCNCC3)cccc12` [HA 1100 hydrochloride] had a parasite growth of 122 ± 10%.
Under `CN1Cc2c(C(=O)OC(C)(C)C)ncn2-c2ccsc2C1=O` stands 55.6 ± 4.8%; under `COc1ccc2[nH]c(I)c(CCNC(C)=O)c2c1` [2-Iodomelatonin], 106 ± 4.9%.
In turn, `c1ccc(C(NCCNC(c2ccccc2)c2ccccc2)c2ccccc2)cc1` [AMN 082 dihydrochloride] registered a parasite growth of 35.1 ± 15%.
The compound `COC1CCC(C(=O)c2ccc3nc4c(cc3c2)CCCO4)CC1` (stereo not given) had a parasite growth of 136 ± 27%.
Under `COc1cc2ncnc(Nc3ccc(F)c(Cl)c3)c2cc1OCCCN1CCOCC1` [Iressa] stands 99 ± 20%; under `CN1CCC(=C2c3ccccc3CC(=O)c3sccc32)CC1` [Ketotifen fumarate], 54.3 ± 14%; under `COC(=O)C[C@](O)(CCCC(C)(C)O)C(=O)O[C@@H]1C(OC)=C[C@]23CCCN2CCc2cc4c(cc2[C@H]13)OCO4` [Homoharringtonine], below 0%.
With `CC(C1=C(CCN(C)C)Cc2ccccc21)c1ccccn1` (stereo in doubt) [(S)-(+)-Dimethindene maleate], the parasite growth was found to be 83.1 ± 56%.
Regarding `CC(NC(=O)c1ccccc1/N=C/c1c(O)ccc2ccccc12)c1ccccc1` (stereo not given) [Sirtinol], the parasite growth was determined as 97.5 ± 34%.
As for `COc1cc2ncnc(Nc3ccc(Cl)cc3F)c2cc1OC`, the figure is 28.9 ± 13%.
As to `N#Cc1ccc(NCCNCC(=O)N2CCC[C@H]2C#N)nc1` [NVP DPP 728 dihydrochloride], the parasite growth came out at 81.5 ± 3.9%.
In turn, `CN(C)C(=O)C(CCN1CCC(O)(c2ccc(Cl)cc2)CC1)(c1ccccc1)c1ccccc1` [Loperamide hydrochloride] had a parasite growth of 20.6 ± 19%.
Under `CCCCCCCC/C=C\CCCCCCCC(=O)N[C@@H](CO)Cc1ccc(O)cc1` stands 171 ± 11%; under `CCN(CC)CCOc1ccc(Cc2ccccc2)cc1` [DPPE fumarate], 75.7 ± 1.7%; under `O=C(c1ccc(F)cc1)C1CCN(CCn2c(=S)[nH]c3ccccc3c2=O)CC1` [Altanserin hydrochloride], 135 ± 6.3%.
Under `CC(C)[C@H](NS(=O)(=O)c1ccc(-c2ccc(Br)cc2)cc1)C(=O)O` stands 130 ± 34%; under `O=C1CCc2c(ccc3ccccc23)O1` [Splitomicin], 149 ± 2.2%; under `O=c1cc(-c2ccccc2)oc2cc(O)c(O)c(O)c12` [Baicalein], 173 ± 30%.

The values are drawn from the supplement of paper PMC4894684.
